Hits are enriched below; roughly 4% of the tested compounds scored in any of these assays.
Beta cell apopt = beta cell apoptosis inhibition; INS-1E cytokine-induced death, ATP luminescence, 48 h; percent of positive-control rescue, neutral wells zero; protection from apoptosis, % (no concentration beside the values); AID 435005; 300,000 compounds, 0.8% hits;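 active = Every replicate reaches about 75%, or at least half do and their mean reaches it too, limit read from the data; inconclusive = At least half of replicates reach the limit but their mean does not; inactive = Under half of replicates reach the limit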;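 also: 0% = cytokine-treated negative control wells and 100% = positive control rescue; higher means more ATP so stronger rescue from cytokine killing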
CSC inhib = cancer stem cell inhibition. cancer stem cell-like cells viability, luminescence. inhibition, % at 7.5 µM. 300,000 compounds, 1.1% hits. AID 2717; in the data active = inhibition above about 75%; inconclusive = no clear call, values can overlap the other calls; tested in HMLE shEcad cells
PAX8 inh HTS = inhibitors of PAX8 transcriptional activity in RMG-I cells; RMG-I TPO-luciferase reporter, SteadyGlo, 24 h; inhibition, % at 12.6 µM; 360,000 compounds, 1.2% hits; AID 652154;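 active = mean replicate inhibition at least 60% with every replicate also reaching 60%; inconclusive = only one of the two criteria is met; inactive = mean below 60% and not all replicates reaching 60%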;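 also: luciferase light reporting Pax8 driven TPO promoter activity; plate controls were median of neutral control wells for no effect and mitoxantrone controls for full effect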
Mdm2-MdmX inh = inhibitors of human Mdm2/MdmX interaction. 330,000 compounds, 3% hits. SaOS-2 split-luciferase Mdm2/MdmX complementation, luminescence. inhibition, % at 8 µM. AID 485346. O15151+Q00987;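 active = inhibition of at least 50% at 8 µM in the primary screen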
Shn3 inh set2 = Schnurri-3 reporter inhibition in Clone20 osteoblasts; Clone20 osteoblast Shn3 3'UTR firefly luciferase, 24 h; inhibition, % at 12.5 µM; 360,000 compounds, 0.52% hits;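 active = mean inhibition of at least 75% with every replicate also reaching 75%; inconclusive = mean inhibition at least 75% but some replicate below; inactive = mean inhibition below 75%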;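 also: 0% = median of neutral control wells and 100% = pilot-screen positive control compound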
Gli-Sufu block = antagonists of Gli-Sufu signaling; Sufu-KO-LIGHT fibroblasts, Gli luciferase reporter luminescence; inhibition, % at 5 µM; 340,000 compounds, 0.74% hits; AID 588413;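 active = inhibition above about 55%, limit read from the data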;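 also: 0% = DMSO-treated cells and 100% = wells with medium but no cells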
The depositor's hits bear a star.

Screening C#CCOCCOCCOCCNc1nc(N2CCN(C(=O)CCCCCCCCCCNC(=O)[C@H](CCCN=C(N)N)n3cc(C[C@@H](C)CC)nn3)CC2)nc(N2CCN(C(=O)CCCCCCCCCCNC(=O)[C@@H]([C@H](C)CC)n3cc(CCCCCN)nn3)CC2)n1 returned Beta cell apopt 107*, CSC inhib 168* and Mdm2-MdmX inh 43.
COc1ccccc1S(=O)(=O)N1CC[C@H]2[C@H](CO)Nc3ccc(-c4ccc(F)cc4)cc3[C@H]21 was read as PAX8 inh HTS 72*.
CC1(C(=O)NCc2cccc(C(F)(F)F)c2)CCN1Cc1ccc(-c2ccccc2)o1 (stereo not drawn) was read as PAX8 inh HTS 74* and Shn3 inh set2 30.
For O=C(C[C@@H]1CC[C@@H]2[C@H](COC[C@H](O)CN2Cc2ccc(Cl)cc2)O1)Nc1nccs1 the results were PAX8 inh HTS 6.
CN1CCN(CCCN(Cc2ccco2)C(=S)Nc2ccc(Cl)cc2)CC1 was read as Beta cell apopt -13, CSC inhib 11, PAX8 inh HTS 10, Mdm2-MdmX inh 4, Shn3 inh set2 26 and Gli-Sufu block 8.
`O=C(Nc1ccc(-c2ccccc2)cc1)[C@H]1[C@H](CO)[C@H]2Cn3c(cccc3=O)[C@@H]1N2Cc1cccnc1` gave PAX8 inh HTS 4.
Cc1sc2nc(SCCN(C)C)n(-c3ccccc3)c(=O)c2c1-c1ccc(F)cc1 was read as Beta cell apopt -1, CSC inhib 109*, PAX8 inh HTS 15, Mdm2-MdmX inh 23, Shn3 inh set2 -17 and Gli-Sufu block 10.
For O=C(Cc1ccc(Cl)cc1)NN1C(=O)c2ccccc2C1=O the results were Beta cell apopt -8, CSC inhib -4, PAX8 inh HTS -1, Mdm2-MdmX inh -16, Shn3 inh set2 6 and Gli-Sufu block 5.
Screening CCCNC(=O)N[C@@H]1CC[C@@H](CC(=O)NCCc2ccccc2)O[C@@H]1CO returned PAX8 inh HTS -1.
`Cc1cc([N+](=O)[O-])ccc1-c1ccc(C2Nc3ccccc3C(=O)N2O)o1` (stereo not drawn) gave Beta cell apopt 70, CSC inhib 131*, Mdm2-MdmX inh 41, Shn3 inh set2 83 and Gli-Sufu block -1.
For CCc1nc(SCC(=O)Nc2ccccc2)c2c(=O)n(C)c(=O)n(C)c2n1 the results were Beta cell apopt 2, CSC inhib 8, Mdm2-MdmX inh 1, Shn3 inh set2 20 and Gli-Sufu block 1.
For Cc1cccc(N2CCN(C(=O)c3ccc(N4CCCC4=O)cc3)CC2C)c1 (stereo not drawn) the results were Beta cell apopt 5, PAX8 inh HTS 9, Mdm2-MdmX inh -4, Shn3 inh set2 2 and Gli-Sufu block 3.
Screening O=C(C[C@@H]1C=C[C@H](NC(=O)NC2CCCCC2)[C@H](CO)O1)NCc1ccc(F)cc1 returned PAX8 inh HTS 15.
CCC(=O)Nc1ccc(S(=O)(=O)N2CCc3ccccc32)cc1 was read as Beta cell apopt -4, CSC inhib 3, PAX8 inh HTS 7, Mdm2-MdmX inh 23, Shn3 inh set2 21 and Gli-Sufu block 6.
For Cc1ccc(S(=O)(=O)Nc2ccc3c(c2)C(=O)N([C@H](C)CO)C[C@@H](C)[C@@H](CN(C)S(=O)(=O)c2ccc(Cl)cc2)OCCCC[C@@H](C)O3)cc1 the results were PAX8 inh HTS 49.
C[C@@H]1CN([C@H](C)CO)C(=O)c2cccc(NS(=O)(=O)c3cn(C)cn3)c2O[C@@H]1CN(C)S(=O)(=O)c1ccc(Cl)cc1 was read as PAX8 inh HTS 0.
`CCn1c(N2CCN(S(=O)(=O)c3ccc(Cl)cc3)CC2)nc2ccccc21` gave Beta cell apopt 15, CSC inhib 6, PAX8 inh HTS 4, Mdm2-MdmX inh -6, Shn3 inh set2 85 and Gli-Sufu block 12.
`NC(=O)[C@H]1[C@@H]2C(=O)O[C@@H](c3ccccc3)[C@@H](c3ccccc3)N2[C@@H](c2ccccc2OCCO)[C@]12C(=O)Nc1ccc(C#CC3(O)CCCCCC3)cc12` gave PAX8 inh HTS 103*.
Cc1ccc(S(=O)(=O)Nc2ccc3c(c2)C(=O)N([C@@H](C)CO)C[C@@H](C)[C@@H](CN(C)S(=O)(=O)c2ccc(F)cc2)OCCCC[C@@H](C)O3)cc1 was read as PAX8 inh HTS 68*.
Screening CCCC#Cc1ccc2c(c1)O[C@@H](CN(C)C(=O)CN(C)C)[C@@H](C)CN([C@@H](C)CO)S2(=O)=O returned PAX8 inh HTS -15.
`CCCCC[n+]1ccn(C2=C([O-])c3ccccc3C(=O)/C2=N\S(=O)(=O)c2ccc(Cl)cc2)c1` gave Beta cell apopt 109*, CSC inhib 17, PAX8 inh HTS 23, Mdm2-MdmX inh 31, Shn3 inh set2 -9 and Gli-Sufu block -11.
For CCOC1=C2[C@H](c3ccccc3)N(S(=O)(=O)c3ccc(C)cc3)C(C(C)(C)C)[C@H]2C(C#N)(C#N)C(C#N)(C#N)C1 (stereo partly drawn) the results were PAX8 inh HTS 55 and Shn3 inh set2 87*.
Screening CCCNC(=O)N1C[C@H](C)[C@@H](OC)CN(C)C(=O)c2ccc(NC(=O)CCC)cc2OC[C@H]1C returned PAX8 inh HTS -1.
`CN(CC(=O)NCc1ccc2c(c1)OCO2)S(=O)(=O)c1ccc(Br)s1` gave CSC inhib 14, Mdm2-MdmX inh 7, Shn3 inh set2 94* and Gli-Sufu block 3.
For C/C(=N\Nc1nc(C)cc(-c2ccccc2)n1)c1ccc(F)cc1 the results were Beta cell apopt 78*, CSC inhib 17, PAX8 inh HTS -3, Mdm2-MdmX inh -11, Shn3 inh set2 -8 and Gli-Sufu block 4.
O=C(C1CCCC1)N1C[C@H]2[C@@H](c3ccccc31)[C@@H](CO)N2C(=O)c1cccnc1 was read as PAX8 inh HTS 9.
Screening O=C1CC(c2ccccc2)CC(O)=C1C=NCCc1ccccc1 (stereo not drawn) returned Beta cell apopt 2, CSC inhib -6, PAX8 inh HTS 3, Mdm2-MdmX inh 17, Shn3 inh set2 10 and Gli-Sufu block 4.
Screening Cc1ccc(-c2ccc([C@@H]3[C@H](CO)N4CCCCN(C(=O)Nc5cccc(F)c5)C[C@@H]34)cc2)cc1 returned PAX8 inh HTS 81*.
Screening O=C(c1cc2ccccc2[nH]1)N1CCOCC1 returned Beta cell apopt 6, CSC inhib 2, PAX8 inh HTS 30, Mdm2-MdmX inh -15, Shn3 inh set2 -9 and Gli-Sufu block 2.
For Cc1noc(C)c1NC(=O)Nc1ccc2c(c1)C(=O)N([C@H](C)CO)C[C@@H](C)[C@H](CN(C)Cc1ccc3c(c1)OCO3)OCCCC[C@H](C)O2 the results were PAX8 inh HTS -12.
For CN(C)c1ncnc2c1nnn2C1OC(CO)C(O)C1O (stereo not drawn) the results were PAX8 inh HTS 91* and Shn3 inh set2 -31.
`O=C(Nc1ccc2c(c1)[C@@H]1C[C@@H](CC(=O)N3CCOCC3)O[C@H](CO)[C@@H]1O2)NC1CCCC1` gave PAX8 inh HTS 0.
For c1ccc(N2CCN(CC3CCCCC3)CC2)cc1 the results were Beta cell apopt 139*, CSC inhib 97*, PAX8 inh HTS 3, Mdm2-MdmX inh 13, Shn3 inh set2 -13 and Gli-Sufu block 2.

Bioassay records deposited in PubChem BioAssay by several laboratories.
